In the library only some 17% were active in any assay of this set; here they are far more common.
TGFb inhibitor: inhibitors of TGF-b signaling. 410,000 tested, 1.2% active. Potency, µM (titrated, usually from 46.1 µM), for inactives: top-dose activity, negative = inhibition, actives largely listed as inhibitors. HepG2 CAGA-GFP TGF-b/SMAD3 reporter, GFP fluorescence, 18 h; TGF-beta stimulated, 500 pg/mL final. AID 588855; further: on the % scale 0 is the no-effect control and ±100 the full control effect; nearly all actives have a fitted effect of over 65% in size
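TGF-beta reporter screen: HEPG2 CAGA-GFP, 1% FBS, 500 pg/mL TGF-beta final, 18 h; per-cell GFP summed per well; curves fitted and categorized by class.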
DT40 TDP1 no CPT: qHTS for Inhibitors of human tyrosyl-DNA phosphodiesterase 1 (TDP1): qHTS in cells in absence of CPT | DT40 Tdp1-/- hTDP1 cells, no CPT, ATP luminescence, 48 h | Potency, µM (doses to about 46.2 µM), inactives show at the highest dose activity change, negative = growth inhibition, actives largely listed as inhibitors | AID 686978, 2013 | 420,000 tested, 15% active; further: on the % scale 0 is the no-effect control and ±100 the full control effect; nearly all actives have a fitted effect of over 55% in size
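Readout: luminescence from CellTiter-Glo after 30 min in the dark at RT. Cells: DT40 Tdp1-/- with stable hTDP1, 400/well. Exposure: compounds alone, ≥48 hr, 37 °C.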
DT40 TDP1 CPT: growth inhibition of DT40 Tdp1-/-;hTDP1 cells with camptothecin (screen for TDP1 inhibitors) | Potency, µM (doses to about 46.2 µM), for the others: at the top dose activity change, negative = growth inhibition, hits mostly inhibitors | 420,000 tested, 12% active | chicken DT40 Tdp1-/-;hTDP1 cells + 20 nM CPT, ATP luminescence, 48 h; further: on the % scale 0 is the no-effect control and ±100 the full control effect; nearly all actives have a fitted effect of over 55% in size
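Cell growth measured by CellTiter-Glo luminescence after a minimum 48 h, 37 C compound exposure with 20 nM CPT in Tdp1-knockout DT40 cells stably expressing hTDP1, seeded 400/well; qHTS titration format.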
S2 tox: cell viability loss in ATXN counter-screen. AID 651635. S2 cells (HEK-293 line with an ATXN2-luciferase reporter) viability, CellTiter-Fluor protease fluorescence, 24 h. 400,000 tested, 0.49% active. Potency, µM (series often up to 56.7 µM), usual class: cytotoxic; further: nearly all actives have a fitted effect of over 40% in size
HepG2 viability: counter-screen for TGF-b inhibitors: cytotoxicity in HepG2 cells; HepG2 CAGA-GFP viability, ATP luminescence, 18 h; Potency, µM (highest dose often 46.1 µM), without a hit: top-dose activity change, negative = cytotoxicity, hits mostly cytotoxic; 410,000 tested, 0.76% active; AID 588856
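HepG2 CAGA-GFP cells (1000/well, DMEM with 1% FBS) received compound, then TGF-beta at 500 pg/mL final, and were incubated 18 hours at 37 degrees C. Viability was read by CellTiter-Glo luminescence. Media-only wells were set as complete cell-killing and DMSO as no toxicity.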
ATXN2 expr inh: reduces ATXN2 reporter expression in HEK-293 cells; AID 1745845; HEK-293 ATXN2-luciferase reporter, luminescence, 24 h; 360,000 tested, 0.72% active; Potency, µM (highest dose often 57 µM), for inactives: at the highest dose activity change, negative = inhibition, actives largely listed as inhibitors; further: on the % scale 0 is the no-effect control and ±100 the full control effect; nearly all actives have a fitted effect of over 55% in size
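ATXN2-luciferase reporter cells (luciferase flanked by upstream and downstream ATXN2 gene portions) were treated 24 h at 37 °C with compounds at up to 57 uM. SteadyGlo luminescence gave expression; GF-AFC fluorescence gave viability.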
An asterisk follows results filed as active; i = inactive; ? = inconclusive; / = no result given; [ ] = dose if it differs, or a comment. The call rests on the fitted dose curve; in most records, active means well fitted curve in the direction sought with a large enough effect; inconclusive means small, poorly fitted or top-dose-only effect, or another doubt; inactive means no such curve, though single readings can be large; an effect the other way counts as inactive or inconclusive. Potency means the concentration at half of the fitted maximal effect.

SMILES	TGFb inhibitor	DT40 TDP1 no CPT	DT40 TDP1 CPT	S2 tox	HepG2 viability	ATXN2 expr inh
COc1ccc(NN=Nc2nc3c([nH]2)c(=O)n(C)c(=O)n3C)cc1	-1%	?	21µM*	i	-6%	38%
Cc1cc(Br)ccc1NC(=O)c1cn(C2CCCC2)c(=O)c2c1c1ccccc1n2C	?	?	-27%	/	-2%	/
CCN(C(=O)COC(=O)/C(=C/c1ccccc1)NC(C)=O)c1c(N)n(Cc2ccccc2)c(=O)[nH]c1=O	5%	-15%	-4%	i	2%	0%
N=C1SCC(=O)N1c1ccccc1Cl	-9%	-11%	20%	i	-9%	-13%
COC(=O)c1c(-c2ccc(Cl)cc2)noc1N1CCN(c2cccc(C)c2C)CC1	7%	?	16µM*	i	21%	3%
CSc1cccc(NC(=O)CN2CCN(Cc3ccccc3C)S2(=O)=O)c1	?	?	?	/	-25%	/
CC(C)Cc1nc2oc3c(Cl)ncnc3c2c2c1CCC2	-30%	18µM*	13µM*	?	-6%	?
Cc1nnc(NC(=O)CC(CN(C)S(=O)(=O)c2ccccc2)c2ccccc2)s1 (configuration not stated)	-1%	-21%	-14%	i	-5%	7%
C=CCNCCCCOc1ccc(OCc2ccccc2)cc1	-7%	23µM*	?	i	-26%	/
Cc1ccc(C(=O)CCNc2ccc(Br)cc2)o1	-17%	13µM*	13µM*	i	-24%	10%
COc1cc(OC)c2c(c1)OC(c1ccc(OC)c(OC)c1)C(O)C2=O (configuration not stated)	?	?	?	i	-34%	-2%
O=C(C=Cc1ccc(CN(CCO)CCc2c[nH]c3ccccc23)cc1)NO	/	/	/	/	/	-52%
Cc1ccc(NC(=O)c2ccc(S(=O)(=O)NCc3cccnc3)cc2)cc1C	5%	?	?	i	-4%	-3%
O=C(C[n+]1ccc2ccccc2c1)c1ccc2ccc3ccccc3c2c1	/	4.1µM*	3.3µM*	i	/	-34%
COc1ccc(N(C(=O)Cn2nnc(-c3ccc(F)cc3)n2)C(C)C(=O)NC2CCCC2)cc1 (configuration not stated)	11%	?	?	i	-1%	-9%
N#CN/C(=N\S(=O)(=O)c1ccccc1)c1ccccc1	8%	5%	42%	i	3%	9%
Cc1ccc(Cc2c(-c3cccc(Cl)c3)nc3cc(C)c(Br)c(C)n23)cc1	-3%	?	-43%	i	-21%	35%
O=[N+]([O-])c1ccc(S(=O)(=O)Nc2ccc(-c3ccccc3)cc2)cc1	?	13µM*	?	?	-62%	/
Cc1noc(C(=O)Nc2ccc(F)c(Cl)c2)c1Cl	4%	-10%	-7%	i	-7%	34%
CC(C)OC(=O)c1ccc(NC(=O)CSc2nc3ncccc3[nH]2)cc1	-21%	13µM*	8.2µM*	i	-9%	-8%
O=C(Nc1ccc(Br)cc1)C(Cc1ccccc1)NS(=O)(=O)c1cccc2nsnc12 (configuration not stated)	?	-28%	-29%	/	-19%	/
Cn1c(=O)c(=O)n(C)c2cc(S(=O)(=O)Nc3ccc(Cl)c(C(F)(F)F)c3)ccc21	-9%	-2%	-13%	/	-18%	/
CC1=Nc2ccccc2N=C(NC(=O)c2ccccc2)C1c1ccc(Cl)cc1 (configuration not stated)	?	21µM*	?	?	-8%	?
COc1ccc(C(C)=O)cc1CSc1nnc(C)s1	-19%	-8%	-17%	i	0%	32%
Cc1csc2c(N3CCN(S(=O)(=O)c4ccc(Cl)cc4)CC3)ncnc12	-10%	23µM*	-21%	i	-6%	-13%
SMILES	TGFb inhibitor	DT40 TDP1 no CPT	DT40 TDP1 CPT	S2 tox	HepG2 viability	ATXN2 expr inh
CCOC(=O)C1CCCN(Cc2cn3c(-c4cccc(Br)c4)nnc3s2)C1 (configuration not stated)	-16%	?	-21%	i	-24%	4%
CCc1cccc(CC)c1-n1c(SCC(=O)N2CCc3ccccc3C2)nnc1-c1cccnc1	-8%	23µM*	18µM*	i	4%	?
CC(C)N1CCc2c(sc(NC(=O)c3cc4cc([N+](=O)[O-])ccc4s3)c2C(N)=O)C1	?	4.6µM*	4.6µM*	/	13µM*	?
N#CCCN(Cc1cccnc1)C(=S)NC1CC2C=CC1C2 (configuration not stated)	31%	-26%	-27%	i	30%	1%
CCCNC(=O)c1ccc2nc(CCc3ccccc3)oc2c1	-12%	?	?	i	-17%	8%
Cc1cc(C)c(S(=O)(=O)c2ccccc2C)c(OCCN(C)C)n1	7%	-3%	29%	i	-7%	-3%
Cc1nn2cnnc2c(C)c1Cc1ccc(Cl)cc1	-3%	?	?	i	-18%	/
Cc1cccc(CN2C3=NCCCN3c3ccccc32)c1	-1%	15µM*	21µM*	i	-26%	-28%
CCOC(=O)CNc1nc(C(C)(C)C)nc2c1nnn2Cc1ccccc1Cl	-7%	26µM*	?	i	-22%	-15%
COc1cccc(NC(=O)N(C)C[C@H]2Oc3cc(Br)ccc3S(=O)(=O)N([C@H](C)CO)C[C@H]2C)c1	3%	?	?	i	-8%	-19%
COC(=O)[C@H]1[C@H]2C[C@@H]3c4[nH]c5ccccc5c4CCN3C[C@H]2C[C@@H](OC(=O)c2cc(OC)c(OC)c(OC)c2)[C@@H]1OC	/	15µM*	1.1µM*	?	/	/

Bioassay records deposited in PubChem BioAssay by National Center for Advancing Translational Sciences (NCATS).
